Bioassay records: PubChem BioAssay, several laboratories
SRC2 inh – inhibition of GAL4-SRC2 driven luciferase reporter, primary screen, SRC2 inhibitor project, cell-based, luminescence | Nuclear receptor coactivator 2 (Homo sapiens), Q15596 | inhibition, % at 9 µM | 370,000 tested, 0.17% active | HEK293 GAL4-SRC2 luciferase reporter;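 active = inhibition above the mean inhibition of all tested compounds plus 3 SD, set per campaign, cut at about 52% in these data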
SRC1 inh – SRC1 coactivator transcriptional activity inhibitors, primary screen, cell-based, luminescence | HEK293 GAL4-SRC1 luciferase reporter | inhibition, % at 3.6 µM | 360,000 tested, 0.12% active;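 active = inhibition above the campaign mean plus 3 SD, with each screening campaign given its own cutoff, cut at about 60% in these data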
NR5A2 inv ag – LRH-1 (NR5A2) inverse agonists, primary screen, cell-based, luminescence, HEK293T, StAR-luciferase reporter | inhibition, % at 3.6 µM | LRH-1 transfected, 24 h | 360,000 tested, 0.13% active | Nuclear receptor subfamily 5 group A member 2 (Homo sapiens), O00482;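 active = inhibition above the mean inhibition of all tested compounds plus 3 SD, cut at about 73% in these data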
NCOA3 inh – SRC3 coactivator transcriptional activity inhibitors, primary screen, cell-based, luminescence; inhibition, % at 3.6 µM; HEK293 GAL4-SRC3 luciferase reporter; Nuclear receptor coactivator 3 (Homo sapiens), Q9Y6Q9; 360,000 tested, 0.17% active;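 active = inhibition above a per-campaign cutoff, the mean of all compounds plus 3 SD, cut at about 60% in these data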;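 note: higher means less SRC3-driven luciferase light from the GAL4 reporter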
Gli-Sufu antag – Gli-Sufu pathway antagonists, primary screen, luciferase luminescence, Sufu-KO-LIGHT cells, uHTS; Sufu-KO-LIGHT fibroblasts, Gli luciferase reporter luminescence; inhibition, % at 5 µM; AID 588413, 2011; 340,000 tested, 0.74% active;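 active = inhibition above about 55%, limit read from the data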
COUP-TFII inh – NR2F2 transcriptional activity inhibitors, primary screen, cell-based, luciferase reporter, HEK293T, luminescence | inhibition, % at 8.6 µM | 370,000 tested, 0.7% active | AID 686940, 2013 | HEK293T NGFI-A luciferase reporter;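 active = inhibition above a per-plate cutoff, mean inhibition of test wells between control levels plus 3 SD, cut at about 38% in these data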;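 note: cells cotransfected with COUP-TFII expression vector driving the NGFI-A reporter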
Target sequence (P24468 whole entry, looked up): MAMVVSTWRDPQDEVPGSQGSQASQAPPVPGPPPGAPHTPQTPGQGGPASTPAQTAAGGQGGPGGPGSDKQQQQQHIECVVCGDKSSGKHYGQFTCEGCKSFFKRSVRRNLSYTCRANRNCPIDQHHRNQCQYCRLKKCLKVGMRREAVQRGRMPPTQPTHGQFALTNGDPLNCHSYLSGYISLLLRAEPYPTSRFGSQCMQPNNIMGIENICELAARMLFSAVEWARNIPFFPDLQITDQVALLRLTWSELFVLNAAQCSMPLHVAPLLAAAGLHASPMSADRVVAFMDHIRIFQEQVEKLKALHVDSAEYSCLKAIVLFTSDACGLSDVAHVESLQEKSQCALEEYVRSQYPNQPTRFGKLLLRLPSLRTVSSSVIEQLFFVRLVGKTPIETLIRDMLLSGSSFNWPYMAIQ
Gli antag conf – Gli-SUFU pathway antagonists, confirmation, single concentration, luciferase luminescence, Sufu-KO-LIGHT cells | shares compounds with Gli-Sufu antag | Gli luciferase reporter | inhibition, % at 5 µM | 2,500 tested, 40% active;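 active = mean inhibition at 5 µM reaching about 45%, limit read from the data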
SufuKO cytotox – cytotoxicity in Sufu-KO-LIGHT cells, confirmation, cytotoxicity control for Gli-SUFU antagonist project, cell-based, ATP luminescence, single concentration | shares compounds with Gli-Sufu antag | cytotoxicity, % at 5 µM | 2,500 tested, 32% active;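 active = mean cytotoxicity at 5 µM above about 25%, limit read from the data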;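 note: cells exposed to compound overnight for roughly 16 to 18 hours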
Wnt3a counter – Wnt3a reporter signal inhibition, confirmation, counter-screen for Gli-SUFU antagonist project, Wnt-LIGHT cells, luminescence, single concentration; AID 651995, 2013; shares compounds with Gli-Sufu antag; Wnt3a-driven luciferase reporter; inhibition, % at 6.25 µM; 2,500 tested, 20% active;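 active = mean inhibition above about 25%, limit read from the data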
VP16 Luc counter – Gal4-VP16 luciferase reporter inhibitors, counter-screen for COUP-TFII antagonist project, cell-based, luminescence, HEK293 | AID 687007, 2013 | shares compounds with COUP-TFII inh | 2,500 tested, 25% active | inhibition, % at 8.5 µM; in the data active = inhibition above about 13%
COUP-TFII conf – NR2F2 transcriptional activity inhibitors, confirmation, cell-based, luciferase reporter, HEK293, triplicate; shares compounds with COUP-TFII inh; HEK293 NGFI-A luciferase reporter, luminescence; inhibition, % at 8.5 µM; 2,500 tested, 45% active; AID 687008, 2013;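 active = mean inhibition over three repeats above a set limit taken from the earlier primary screen, cut at about 38% in these data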
Of the large screens only hits and unclear results are named; the others gave an inactive call (follow-up assays come after a bar, where shown). Only some compounds are listed: those with a hit (about 1.3% of all), similar ones and a draw of the others.

CCCOC(=O)c1ccc(-[n+]2c(-c3ccccc3)cc(-c3ccccc3)cc2-c2ccccc2)cc1	COUP-TFII inh 55 | VP16 Luc counter 23 | COUP-TFII conf 48
COP(=O)(OC)C(NC(C)=O)C(Cl)(Cl)Cl (centres undefined)	none
COc1ccc(CC2C(=O)NC(C)C(=O)N(C)C3C(=O)N(C)C(Cc4ccc(O)c(c4)Oc4ccc(cc4)C3O)C(=O)NC(C)C(=O)NC(C)C(=O)N2C)cc1 (centres undefined)	SRC2 inh 75, SRC1 inh 96, NR5A2 inv ag 99, NCOA3 inh 94, Gli-Sufu antag 93, COUP-TFII inh 89 | Gli antag conf 96 | SufuKO cytotox 87 | Wnt3a counter 105 | VP16 Luc counter 27 | COUP-TFII conf 91
CC(C)c1oc(=O)cc2c1[C@@H](O)[C@H]1OC(=O)[C@@]3(C)C[C@@H](O)[C@@H](O)[C@@]2(C)C13 (some centres undefined)	NR5A2 inv ag 92, NCOA3 inh 76, COUP-TFII inh 41 | VP16 Luc counter inactive | COUP-TFII conf inactive
CCOC(=O)c1ccc(NC(=O)N2C[C@@H]3C[C@@H](C2)c2cccc(=O)n2C3)cc1	none
CCC(C)(O)C(=O)OC1C(=O)OC2CC3C(C)=CC(O)C(O)C3(C)C3C4(O)OCC23C1C(C)C4O (centres undefined)	NR5A2 inv ag 97, NCOA3 inh 71, COUP-TFII inh 75 (no result: Gli-Sufu antag) | VP16 Luc counter inactive | COUP-TFII conf 62
COc1ccc(-n2nnnc2C(c2cc3ccccc3o2)N2CCC(n3c(=O)[nH]c4ccccc43)CC2)cc1 (centres undefined)	COUP-TFII inh 99 (no result: Gli-Sufu antag) | VP16 Luc counter inactive | COUP-TFII conf 60
CN1/C(=C\C=C2C(=O)NC(=O)NC2=O)C(C)(C)c2ccccc21	none
CC(=O)OC1CC2OC3C=C(C)CCC3(C)C1(C)C21CO1 (centres undefined)	SRC2 inh 69, SRC1 inh 96, NR5A2 inv ag 103, NCOA3 inh 95, COUP-TFII inh 85 (no result: Gli-Sufu antag) | VP16 Luc counter 17 | COUP-TFII conf 72
COc1ccc(CC(=O)N(CCN(C)C)CC2CCCN(Cc3ccccc3F)C2)cc1 (centres undefined)	none | Gli antag conf inactive | SufuKO cytotox inactive | Wnt3a counter inactive
C[C@H]1CCC[C@H](O)CCCCCc2cc(O)cc(O)c2C(=O)O1	none
Cn1cc(C(=O)OCC(=O)NC2(C#N)CCCCC2)c2ccccc21	none
COC(=O)C1=C(c2ccc(-c3ccccc3)c(F)c2)C[C@@H]2CC[C@H]1N2C(=O)N1CCCCC1	COUP-TFII inh 64 | VP16 Luc counter 20 | COUP-TFII conf 54
CCCNC(=O)N1[C@H]2CC[C@@H]1C(C(=O)OC)=C(c1ccccc1)C2	none
CCOC(=O)C1(CCc2ccccc2)CCN(Cc2csc(C(C)=O)c2)CC1	none | Gli antag conf inactive | SufuKO cytotox inactive | Wnt3a counter inactive
COCCNC(=O)N1[C@H]2CC[C@@H]1C(C(=O)OC)=C(c1ccc(-c3ccccc3)c(F)c1)C2	COUP-TFII inh 50 | VP16 Luc counter inactive | COUP-TFII conf inactive
COc1ccc(Cc2nccc3cc(OC)c(OC)cc23)cc1OC	COUP-TFII inh 40 | VP16 Luc counter inactive | COUP-TFII conf inactive
CCC1CN2CCc3cc(OC)c(OC)cc3C2CC1CC1NCCc2c1[nH]c1ccc(O)cc21 (centres undefined)	SRC2 inh 69, SRC1 inh 96, NR5A2 inv ag 98, NCOA3 inh 95, Gli-Sufu antag 87, COUP-TFII inh 91 | VP16 Luc counter 24 | COUP-TFII conf 90
N#Cc1cn(C2OC(CO)C(O)C2O)c2ncnc(N)c12 (centres undefined)	SRC2 inh 61, NR5A2 inv ag 97, Gli-Sufu antag 81, COUP-TFII inh 47 | Gli antag conf 98 | SufuKO cytotox 97 | Wnt3a counter inactive | VP16 Luc counter inactive | COUP-TFII conf inactive
CC(C)(C)c1ccc(CSc2cnn(C(C)(C)C)c(=O)c2Cl)cc1	Gli-Sufu antag 78, COUP-TFII inh 71 | Gli antag conf 86 | SufuKO cytotox 44 | Wnt3a counter 29 | VP16 Luc counter inactive | COUP-TFII conf 61
CCOC(=O)[C@]12Cc3cc(OC)ccc3[C@H]1N(C)C(=O)c1cc(OC)ccc12	none (no result: SRC1 inh, NCOA3 inh, Gli-Sufu antag)
COP(=O)(OC)C(Nc1ccccc1)c1ccccc1 (centres undefined)	none
NC(=O)c1cn(C2OC(CO)C(O)C2O)c2ncnc(N)c12 (centres undefined)	SRC2 inh 62, SRC1 inh 91, NR5A2 inv ag 98, NCOA3 inh 89, Gli-Sufu antag 87, COUP-TFII inh 72 | VP16 Luc counter 56 | COUP-TFII conf 86
C=C1C(=O)C(C)=C2C(=O)N3Cc4[nH]c5ccccc5c4CC3(C(=O)OC)C12 (centres undefined)	none (no result: SRC1 inh, NR5A2 inv ag, NCOA3 inh, Gli-Sufu antag)
CC1CCOC(=O)C=CC=CC(=O)OC2CC3OC4C5OC5(C)C(O)CC4(COC(=O)C1O)C2(C)C31CO1 (centres undefined)	SRC2 inh 73, SRC1 inh 96, NR5A2 inv ag 98, NCOA3 inh 93, Gli-Sufu antag 91, COUP-TFII inh 92 | Gli antag conf 93 | SufuKO cytotox 77 | Wnt3a counter 103 | VP16 Luc counter 23 | COUP-TFII conf 89
CC[C@H](C)[C@@H](C(=O)N1CCCC1c1nccs1)N(C)C(=O)[C@H](CC(C)C)N(C)C(=O)[C@H](Cc1ccc(OC)cc1)N(C)C(=O)/C=C(\C)OC (some centres undefined)	none
C=C1[C@@H](C)[C@H]2[C@H](Cc3ccccc3)NC(=O)[C@]23OC(=O)/C=C/[C@H](O)CCC[C@@H](C)C/C=C/[C@H]3[C@@H]1O	Gli-Sufu antag 56.6 | Gli antag conf inactive | SufuKO cytotox 46.2 | Wnt3a counter 58.0
